Test results from publication PMC8384837, “Expanding the binding specificity for RNA recognition by a PUF domain”.

Columns and labels:
Assay in all cases: yeast three-hybrid, YBZ-1, SC-Leu-His + 0.5 mM 3-AT, 4 days
Details in all cases: tags: N-Gal4 AD-HA kept; label: inside an RPR1-promoter hybrid RNA with tandem MS2 sites; ssRNA
PUM1 PUF domain R5-FQR = PUM1 PUF domain R5-FQR (Homo sapiens, UniProt Q14671 828-1176, C1007F;R1008Q;Q1011R)
Outline: (§1)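 A centromeric plasmid in strain YBZ-1 co-expressed Pumilio-1 PUF domain libraries, randomized at the three base-contacting residues of each repeat, with matching RNA elements; the strain carries a LexA–MS2 coat fusion and a HIS3 reporter. After four days on SC-Leu (input) or SC-Leu-His + 0.5 mM 3-AT (selection), the repeat regions were PCR-amplified and Illumina-sequenced. The interaction score is the log change in variant frequency from input to selection, using log2 and a pseudocount of 1 where absent.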

PUM1 PUF domain R5-KHA = PUM1 PUF domain R5-KHA (Homo sapiens, UniProt Q14671 828-1176, C1007K;R1008H;Q1011A)
Outline: as §1

PUM1 PUF domain R7-LFR = PUM1 PUF domain R7-LFR (Homo sapiens, UniProt Q14671 828-1176, S1079L;N1080F;E1083R)
Outline: as §1

PUM1 PUF domain R3-LWQ = PUM1 PUF domain R3-LWQ (Homo sapiens, UniProt Q14671 828-1176, C935L;R936W)
Outline: as §1

PUM1 PUF domain R4-DWL = PUM1 PUF domain R4-DWL (Homo sapiens, UniProt Q14671 828-1176, N971D;H972W;Q975L)
Outline: as §1

PUM1 PUF domain R8-TFN = PUM1 PUF domain R8-TFN (Homo sapiens, UniProt Q14671 828-1176, N1122T;Y1123F;Q1126N)
Outline: as §1

PUM1 PUF domain R8-QWG = PUM1 PUF domain R8-QWG (Homo sapiens, UniProt Q14671 828-1176, N1122Q;Y1123W;Q1126G)
Outline: as §1

Sequence: GGCUAGAACUAGUGGAUCCCCCGGCGCCCGGCGGCUCGAGCCCGGGUAAGUGUCAAUAGUCUGCAUGCCGCCGGGCGCCAUGCCUGCAGGUCGACUCUAGAAAACAUG
- binding signal (PUM1 PUF domain R5-FQR): 2.5 log2 enrichment (interaction score)
- binding signal (PUM1 PUF domain R5-KHA): 6.11 log2 enrichment (interaction score)

Sequence: GGCUAGAACUAGUGGAUCCCCCGGCGCCCGGCGGCUCGAGCCCGGGUAAGUUUAAAUAGUCUGCAUGCCGCCGGGCGCCAUGCCUGCAGGUCGACUCUAGAAAACAUG
- binding signal (PUM1 PUF domain R7-LFR): 5.84 log2 enrichment (interaction score)

Sequence: GGCUAGAACUAGUGGAUCCCCCGGCGCCCGGCGGCUCGAGCCCGGGUAAGUGUUAAUAGUCUGCAUGCCGCCGGGCGCCAUGCCUGCAGGUCGACUCUAGAAAACAUG
- binding signal (PUM1 PUF domain R5-FQR): 3.58 log2 enrichment (interaction score)

Sequence: GGCUAGAACUAGUGGAUCCCCCGGCGCCCGGCGGCUCGAGCCCGGGUAAGUCUAAAUAGUCUGCAUGCCGCCGGGCGCCAUGCCUGCAGGUCGACUCUAGAAAACAUG
- binding signal (PUM1 PUF domain R7-LFR): 4.97 log2 enrichment (interaction score)

Sequence: GGCUAGAACUAGUGGAUCCCCCGGCGCCCGGCGGCUCGAGCCCGGGUAAGUGUAAGUAGUCUGCAUGCCGCCGGGCGCCAUGCCUGCAGGUCGACUCUAGAAAACAUG
- binding signal (PUM1 PUF domain R3-LWQ): 5.4 log2 enrichment (interaction score)

Sequence: GGCUAGAACUAGUGGAUCCCCCGGCGCCCGGCGGCUCGAGCCCGGGUAAGUGUAUAUAGUCUGCAUGCCGCCGGGCGCCAUGCCUGCAGGUCGACUCUAGAAAACAUG
- binding signal (PUM1 PUF domain R4-DWL): 5.76 log2 enrichment (interaction score)

Sequence: GGCUAGAACUAGUGGAUCCCCCGGCGCCCGGCGGCUCGAGCCCGGGUAAGUGUAAUUAGUCUGCAUGCCGCCGGGCGCCAUGCCUGCAGGUCGACUCUAGAAAACAUG
- binding signal (PUM1 PUF domain R3-LWQ): 4.13 log2 enrichment (interaction score)

Sequence: GGCUAGAACUAGUGGAUCCCCCGGCGCCCGGCGGCUCGAGCCCGGGUAAGCGUAAAUAGUCUGCAUGCCGCCGGGCGCCAUGCCUGCAGGUCGACUCUAGAAAACAUG
- binding signal (PUM1 PUF domain R8-TFN): 2.95 log2 enrichment (interaction score)
- binding signal (PUM1 PUF domain R8-QWG): 2.14 log2 enrichment (interaction score)
